# Experiments:
# Experiment in all cases: PBM binding z-score (relative to random genomic background probes); higher = stronger binding; sequences stand for … in GC…GCGATTGACAGCGTAGAATGAAGG
# [1] = test system: FXR:RXRa (NR concentration 270 nM, RXRa partner concentration 90 nM)
# In short: (§1)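 Binding z-scores take random background probes as their reference. They come from custom Agilent 4×180K protein-binding microarrays incubated 1 h with ligand-free nuclear receptor dimers, with antibodies against each partner (one per run) detecting binding. Scanned fluorescence was regression-normalized.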
# [2] = test system: LXRa:RXRa (NR concentration 270 nM, RXRa partner concentration 90 nM)
# In short: as §1
# [3] = test system: LXRa homodimer (NR concentration 270 nM)
# In short: as §1
# [4] = test system: LXRb:RXRa (NR concentration 270 nM, RXRa partner concentration 90 nM)
# In short: as §1
# [5] = test system: LXRb homodimer (NR concentration 270 nM)
# In short: as §1
# [6] = test system: PPARa:RXRa (NR concentration 270 nM, RXRa partner concentration 90 nM)
# In short: as §1
# [7] = test system: PPARg:RXRa (NR concentration 180 nM, RXRa partner concentration 90 nM)
# In short: as §1
# [8] = test system: PPARg:RXRa 270nM:90nM, anti-RXR (NR concentration 270 nM, RXRa partner concentration 90 nM)
# In short: as §1
# [9] = test system: PPARg:RXRa 30nM:10nM, anti-RXR (NR concentration 30 nM, RXRa partner concentration 10 nM)
# In short: as §1
# [10] = test system: PPARg:RXRa 90nM:30nM, anti-RXR (NR concentration 90 nM, RXRa partner concentration 30 nM)
# In short: as §1
# [11] = test system: PPARg:RXRa DBDmut IVT, anti-RXR (DBD mutation: RXRa K156A/R161A, NR concentration 270 nM, RXRa partner concentration 90 nM)
# In short: as §1
# [12] = test system: PPARg:RXRa IVT, anti-PPARg (NR concentration 270 nM, RXRa partner concentration 90 nM)
# In short: as §1
# [13] = test system: PPARg DBDmut:RXRa IVT, anti-PPARg (DBD mutation: PPARg1 K132A/R137A, NR concentration 270 nM, RXRa partner concentration 90 nM)
# In short: as §1
# [14] = test system: PPARg DBDmut IVT, anti-PPARg (DBD mutation: PPARg1 K132A/R137A, NR concentration 270 nM)
# In short: as §1
# [15] = test system: PPARg homodimer (NR concentration 180 nM)
# In short: as §1
# [16] = test system: PXR:RXRa (NR concentration 270 nM, RXRa partner concentration 90 nM)
# In short: as §1
# [17] = test system: PXR homodimer (NR concentration 270 nM)
# In short: as §1
# [18] = test system: RARa:RXR (NR concentration 270 nM, RXRa partner concentration 90 nM)
# In short: as §1
# [19] = test system: RARa homodimer (NR concentration 270 nM)
# In short: as §1
# [20] = test system: RARb:RXRa (NR concentration 270 nM, RXRa partner concentration 90 nM)
# In short: as §1
Sequence,PBM binding z-score [1],PBM binding z-score [2],PBM binding z-score [3],PBM binding z-score [4],PBM binding z-score [5],PBM binding z-score [6],PBM binding z-score [7],PBM binding z-score [8],PBM binding z-score [9],PBM binding z-score [10],PBM binding z-score [11],PBM binding z-score [12],PBM binding z-score [13],PBM binding z-score [14],PBM binding z-score [15],PBM binding z-score [16],PBM binding z-score [17],PBM binding z-score [18],PBM binding z-score [19],PBM binding z-score [20]
TCTGCTAGCTCAGTTGGTCAGCTAACGAGCTGCC,-1.44,-1.29,-1.01,-1.04,-0.714,-0.45,-1.22,0.0147,0.674,0.449,0.435,0.0097,-0.882,-0.216,-1.73,-0.874,-1.69,-0.998,-2.24,-0.575
TCATATAGGTAACACAGGTGAAAGTCGGCATCTA,1.43,1.43,0.437,1.22,0.437,2.4,2.36,3.3,4.15,3.83,4.65,4.09,0.968,1.6,1.38,1.15,0.735,1.5,1.19,1
CCTGGTAGGTCATGGTCAGCTAATCTACAGTATG,3.94,3.15,0.527,2.3,0.0201,4.05,4.22,4.12,1.32,3.01,4.25,5.18,0.295,0.552,1.94,2.02,-0.0799,2.83,0.611,3.81
ACTTACGGGTCAACGAGCTTATAGCACGCGTATA,6.23,3.9,0.0459,3.55,0.744,5.49,4.76,5.05,1.71,3.6,3.07,3.31,0.724,0.908,1.42,3.19,-0.152,4.16,0.825,4
CAACCTAGGTCAAAGGTCAAAGTCGAGCCAACCA,8.61,7.41,5.72,7.42,3.03,7.49,12.5,10.1,10.9,11.3,5.72,7.45,2.7,1.79,4.67,7.39,1.35,8.88,2.65,5.83
CAAACTACGTCACCGGAAGGTCAAAGTCCGCATG,3.24,3.3,3.72,3.48,1.01,3.5,1.14,1.71,0.159,1.15,0.517,1.61,0.449,1.03,2.68,3.83,1.39,4.14,1.23,3.3
ATCTCTAGGTAATGATAGTTCAGTGAATGCAAAT,0.391,3.56,0.99,0.864,0.755,0.625,0.774,0.986,0.371,0.513,2.25,2.17,1.1,1.74,1.21,1.12,0.747,0.583,0.965,0.694
